Data published in PubChem BioAssay (NCATS).
Inconclusive results are not listed. Activity calls are given as the source filed them. Calls follow the shape of the dose curve; as a rule, active = well fitted curve in the direction sought with a large enough effect; inconclusive = small, poorly fitted or top-dose-only effect, or another doubt; inactive = no such curve, though single readings can be large; an effect the other way counts as inactive or inconclusive.

How the values were obtained:
[1] = qHTS for Inhibitors of the Aldehyde Dehydrogenase Family (ALDH1A2, ALDH1A3, ALDH2, ALDH3A1) (AID 2061307); conditions: ALDH inhibition qHTS; series mostly up to 50.3 µM; also: nearly all actives have a fitted effect of over 50% in size; as to Potency: test system not described further here; potency is read from the fitted curve at half-maximal effect
[2] = biological target: Aldehyde dehydrogenase, mitochondrial (Homo sapiens) (UniProt P05091); assay: qHTS for Inhibitors of the Aldehyde Dehydrogenase Family (ALDH2) Primary screen (AID 2061308); conditions: ALDH2 enzyme inhibition qHTS, 1536-well; series mostly up to 56 µM; also: nearly all actives have a fitted effect of over 55% in size
[3] = biological target: Retinaldehyde dehydrogenase 3 (Homo sapiens) (UniProt P47895); assay: qHTS for Inhibitors of the Aldehyde Dehydrogenase Family (ALDH1A3) Confirmatory screens (AID 2061311); conditions: ALDH inhibition qHTS; series mostly up to 46 µM; also: nearly all actives have a fitted effect of over 60% in size; also: potency is read from the fitted curve at half-maximal effect
[4] = biological target: Retinal dehydrogenase 2 (Homo sapiens) (UniProt O94788); assay: qHTS for Inhibitors of the Aldehyde Dehydrogenase Family (ALDH1A2) Confirmation screens (AID 2061314); conditions: ALDH1A2 enzyme inhibition qHTS confirmation; series mostly up to 45.9 µM; also: nearly all actives have a fitted effect of over 65% in size; also: potency is read from the fitted curve at half-maximal effect
[5] = biological target: Retinaldehyde dehydrogenase 3 (Homo sapiens) (UniProt P47895); assay: qHTS for Inhibitors of the Aldehyde Dehydrogenase Family (ALDH1A3) Primary screen (AID 2061315); conditions: ALDH inhibition qHTS; series mostly up to 56 µM
[6] = biological target: Aldehyde dehydrogenase 1A1 (Homo sapiens) (UniProt P00352); assay: qHTS for Inhibitors of the Aldehyde Dehydrogenase Family (ALDH1A1) Confirmatory screens (AID 2061316); conditions: ALDH inhibition qHTS; series mostly up to 47.3 µM; also: potency is read from the fitted curve at half-maximal effect; nearly all actives have a fitted effect of over 65% in size

Compound | Potency [1] | Potency [2] | Potency [3] | Potency [4] | Potency [5] | Potency [6]
COc1ccc(C2Nc3cccc(OC)c3C(=O)N2Cc2ccccc2)cc1COc1ccc(NC(C)=O)cc1 (stereo not given) | 1.13 µM (active) | inactive | 12.7 µM (active) | 10.1 µM (active) | inactive | 11.3 µM (active)
CN(C)c1cccc(-c2cnc(N3CCC(C(N)=O)CC3)s2)c1 | 8.96 µM (active) | inactive | 15.9 µM (active) | inactive | – | 10.1 µM (active)
O=C(Nc1ccc(N2CCOCC2)nc1)c1cccs1 | 25.1 µM (active) | inactive | 22.5 µM (active) | 22.5 µM (active) | inactive | 12.7 µM (active)
CC(=O)Nc1ccc(-c2c(NC(C)=O)sc3c2CCNC3)cn1 | inactive | inactive | inactive | 11.3 µM (active) | inactive | 17.9 µM (active)
COc1ccc(-n2c(C)c(C(C)=O)c3ccccc32)cc1 | 0.4 µM (active) | inactive | 15.8 µM (active) | inactive | inactive | –
COc1ccc(-c2c(NC(C)=O)sc3c2CCNC3)cc1 | inactive | inactive | inactive | 20.1 µM (active) | inactive | 11.3 µM (active)
Oc1ccc(CNc2cc(C(F)(F)F)ccn2)c2cccnc12 | 20.1 µM (active) | inactive | 5.65 µM (active) | 7.12 µM (active) | – | 11.3 µM (active)
Cc1[nH]cnc1C[C@H]1CCc2c(C)c3ccccc3n2C1=O | 8.96 µM (active) | inactive | 3.18 µM (active) | 11.3 µM (active) | inactive | –
Cc1c(C(=O)OCC2CCCCO2)[nH]c2c1C(=O)CC(c1ccco1)C2 (stereo not given) | inactive | inactive | 14.1 µM (active) | 7.12 µM (active) | inactive | 1.42 µM (active)
